Several values for one entry are separate records, joined by “and”; a condition that tells them apart may be missing. Equal entries are not always repeated. Records with an inconclusive call do not appear. Some compounds were tested as several samples or in several runs, with calls that do not always agree. Activity calls are given as the source filed them. The call rests on the fitted dose curve; in most records, active means well fitted curve in the direction sought with a large enough effect; inconclusive means small, poorly fitted or top-dose-only effect, or another doubt; inactive means no such curve, though single readings can be large; an effect the other way counts as inactive or inconclusive.
Tests used:
HaCat [1] = experiment: Cytotoxic Profiling of Annotated Libraries Using Quantitative High-Throughput Screening (AID 1296008); settings: Five cell lines viability, CellTiter-Glo ATP luminescence, 48-72 h; max response: stronger effect = lower value; further: nearly all actives have a fitted effect of over 60% in size; further: potency means the concentration at half of the fitted maximal effect
Procedure, shortened: (§1)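 Compounds were pin-transferred onto cells and incubated 48 or 72 hr at 37 degree Celsius, 95% humidity. CellTiter-Glo was added, plates sat 10 min at room temperature, then ATP-coupled luminescence was imaged as the viability read-out.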

KB-3-1 = experiment: as above; settings: Five cell lines viability, CellTiter-Glo ATP luminescence, 48-72 h; max response: stronger effect = lower value
Procedure, shortened: as §1

NIH3T3 [2] = experiment: as above; settings: Five cell lines viability, CellTiter-Glo ATP luminescence, 48-72 h; max response: stronger effect = lower value
Procedure, shortened: as §1

HACAT [3] = experiment: qHTS assay to identify novel small-molecules to repurpose for Merkel cell carcinoma treatment (AID 1296009); settings: MCC and control cell lines, CellTiter-Glo viability, 72 h; at 44.8 µM (top of the series) unless noted; further: nearly all actives have a fitted effect of over 60% in size; further: potency means the concentration at half of the fitted maximal effect
Procedure, shortened: (§2)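 Cells exposed to NPC (8-point) and MIPE (11-point) compound dilutions for 72 hr at 37 degree celsius; viability read by CellTiter-Glo luminescence, normalized to no-cell and DMSO in-plate controls.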

MCC-13 = experiment: as above; settings: MCC and control cell lines, CellTiter-Glo viability, 72 h; series mostly up to 46 µM
Procedure, shortened: as §2

MCC-26 = experiment: as above; settings: MCC and control cell lines, CellTiter-Glo viability, 72 h; series mostly up to 46 µM
Procedure, shortened: as §2

MKL-1 = experiment: as above; settings: MCC and control cell lines, CellTiter-Glo viability, 72 h; series mostly up to 46 µM
Procedure, shortened: as §2

MKL-2 = experiment: as above; settings: MCC and control cell lines, CellTiter-Glo viability, 72 h; series mostly up to 46 µM
Procedure, shortened: as §2

UISO = experiment: as above; settings: MCC and control cell lines, CellTiter-Glo viability, 72 h; series mostly up to 46 µM
Procedure, shortened: as §2

WaGa = experiment: as above; settings: MCC and control cell lines, CellTiter-Glo viability, 72 h; series mostly up to 46 µM
Procedure, shortened: as §2

C33A = experiment: Primary qHTS to identify gynecologic anti-cancer compounds using libraries of approved drugs and bioactive compounds (AID 1345084); settings: Gynecologic cancer cell panel viability, ATPlite luminescence, 48 h; series mostly up to 57.5 µM; further: nearly all actives have a fitted effect of over 55% in size
Procedure, shortened: (§3)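 48 h compound exposure at 37 C, 5% CO2; five-point qHTS. ATPlite luminescence readout of cell ATP.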

CAOV3 = experiment: as above; settings: Gynecologic cancer cell panel viability, ATPlite luminescence, 48 h; series mostly up to 57.5 µM
Procedure, shortened: as §3

CASKI = experiment: as above; settings: Gynecologic cancer cell panel viability, ATPlite luminescence, 48 h; series mostly up to 57.5 µM
Procedure, shortened: as §3

Es-2 = experiment: as above; settings: Gynecologic cancer cell panel viability, ATPlite luminescence, 48 h; series mostly up to 57.5 µM
Procedure, shortened: as §3

HeLa = experiment: as above; settings: Gynecologic cancer cell panel viability, ATPlite luminescence, 48 h; series mostly up to 57.5 µM
Procedure, shortened: as §3

Hek293T [4] = experiment: as above; settings: Gynecologic cancer cell panel viability, ATPlite luminescence, 48 h, control line for the selectivity index; series mostly up to 57.5 µM
Procedure, shortened: as §3

JEG-3 = experiment: as above; settings: Gynecologic cancer cell panel viability, ATPlite luminescence, 48 h; series mostly up to 57.5 µM
Procedure, shortened: as §3

OV90 = experiment: as above; settings: Gynecologic cancer cell panel viability, ATPlite luminescence, 48 h; series mostly up to 57.5 µM
Procedure, shortened: as §3

HEK293T [5] = experiment: qHTS assay to identify novel small-molecules to repurpose for Merkel cell carcinoma treatment (AID 1296009); settings: MCC and control cell lines, CellTiter-Glo viability, 72 h; at 44.8 µM (top of the series) unless noted; further: nearly all actives have a fitted effect of over 60% in size; further: potency means the concentration at half of the fitted maximal effect
Procedure, shortened: as §2

NIH3T3 [6] = experiment: as above; settings: MCC and control cell lines, CellTiter-Glo viability, 72 h; at 44.8 µM (top of the series) unless noted
Procedure, shortened: as §2
On the % scale 0 is the no-effect control and ±100 the full control effect.

Cc1cccc(Nc2ccncc2S(=O)(=O)NC(=O)NC(C)C)c1
inactive: max response (HaCat [1]) -0.391% | outcome (HaCat [1]) | max response (KB-3-1) -4.26% and -4.09% | max response (NIH3T3 [2]) 4.21% and -1.03% | outcome (HACAT [3]) | Potency (MCC-13) | Potency (MCC-26) | Potency (MKL-1) | Potency (MKL-2) | Potency (UISO) | Potency (WaGa) | Potency (C33A) | Potency (CAOV3) | Potency (CASKI) | Potency (Es-2) | Potency (HeLa) | Potency (Hek293T [4]) | Potency (JEG-3) | Potency (OV90)

Nc1nc(F)nc2c1ncn2[C@@H]1O[C@H](CO)[C@@H](O)[C@@H]1O
inactive and 2.09 µM (active): Potency (MCC-26)
active: Potency (KB-3-1) 820 nM and 1.3 µM and 1.18 µM | Potency (MCC-13) 2.35 µM | Potency (MKL-1) 16.8 µM | Potency (UISO) 13.3 µM and 935 nM | Potency (WaGa) 10.6 µM and 935 nM
inactive: max response (HaCat [1]) -5.85% | outcome (KB-3-1) | Potency (CAOV3) | Potency (CASKI) | Potency (HeLa) | Potency (Hek293T [4]) | Potency (JEG-3) | Potency (OV90)

CN(C)CCc1c[nH]c2ccc(CS(=O)(=O)N3CCCC3)cc12
inactive: max response (HaCat [1]) -24.1% | outcome (HaCat [1]) | max response (KB-3-1) 10.6% and 7.32% | max response (NIH3T3 [2]) -1.45% and -5.53% | outcome (HACAT [3]) | Potency (MCC-13) | Potency (MCC-26) | Potency (MKL-1) | Potency (MKL-2) | Potency (UISO) | Potency (WaGa) | Potency (C33A) | Potency (CAOV3) | Potency (CASKI) | Potency (Es-2) | Potency (Hek293T [4]) | Potency (JEG-3) | Potency (OV90)

O=C(O)c1cc(=O)[nH]c(=O)[nH]1
inactive: max response (HaCat [1]) -18% | outcome (HaCat [1]) | max response (KB-3-1) -14.3% and 1.15% | max response (NIH3T3 [2]) 3.37% | outcome (HACAT [3]) | Potency (MCC-13) | Potency (MKL-1) | Potency (MKL-2) | Potency (UISO) | Potency (WaGa) | Potency (C33A) | Potency (CAOV3) | Potency (CASKI) | Potency (Es-2) | Potency (Hek293T [4]) | Potency (JEG-3) | Potency (OV90)

CC[C@H](NC(C)C)[C@H](O)c1ccc(O)c2[nH]c(=O)ccc12
inactive: max response (HaCat [1]) -10.6% | outcome (HaCat [1]) | max response (KB-3-1) 8.39% | max response (NIH3T3 [2]) 2.87% and -5.91% | outcome (HACAT [3]) | outcome (HEK293T [5]) | Potency (MCC-13) | Potency (MKL-1) | Potency (MKL-2) | Potency (UISO) | Potency (WaGa) | Potency (C33A) | Potency (CAOV3) | Potency (CASKI) | Potency (Es-2) | Potency (Hek293T [4]) | Potency (JEG-3) | Potency (OV90)

O=C(O)c1cn(C2CC2)c2cc(N3CCNCC3)c(F)cc2c1=O
inactive: outcome (HaCat [1]) | max response (KB-3-1) -1.15% | outcome (KB-3-1) | outcome (NIH3T3 [2]) | outcome (HACAT [3]) | outcome (HEK293T [5]) | Potency (MCC-13) | Potency (MCC-26) | Potency (MKL-1) | Potency (MKL-2) | outcome (NIH3T3 [6]) | Potency (UISO) | Potency (WaGa) | Potency (C33A) | Potency (CAOV3) | Potency (CASKI) | Potency (Es-2) | Potency (Hek293T [4]) | Potency (JEG-3) | Potency (OV90)

CCOC(=O)[C@H](CCc1ccccc1)N[C@H]1CS[C@H](c2cccs2)CN(CC(=O)O)C1=O
inactive and 1.05 µM (active): Potency (MKL-2)
inactive: max response (HaCat [1]) 4.5% | outcome (HaCat [1]) | max response (KB-3-1) 4.95% | max response (NIH3T3 [2]) 3.22% and 0.311% | outcome (HACAT [3]) | outcome (HEK293T [5]) | Potency (MCC-13) | Potency (MCC-26) | Potency (UISO) | Potency (C33A) | Potency (CAOV3) | Potency (CASKI) | Potency (Es-2) | Potency (Hek293T [4]) | Potency (JEG-3) | Potency (OV90)
inactive and 469 nM (active): Potency (WaGa)
inactive and 5.26 µM (active): Potency (MKL-1)

O=C(O)c1ccc(-n2nc(-c3ccccc3O)nc2-c2ccccc2O)cc1
active: Potency (WaGa) 16.8 µM
inactive: max response (HaCat [1]) 2.92% | outcome (HaCat [1]) | outcome (HACAT [3]) | Potency (MCC-13) | Potency (MCC-26) | Potency (CAOV3) | Potency (CASKI) | Potency (HeLa)

C#CCN[C@@H]1CCc2ccccc21
inactive: max response (HaCat [1]) 0.653% | max response (KB-3-1) -4.71% | max response (NIH3T3 [2]) 1.77% | outcome (NIH3T3 [2]) | outcome (HEK293T [5]) | Potency (MCC-13) | Potency (MCC-26) | Potency (MKL-1) | Potency (MKL-2) | outcome (NIH3T3 [6]) | Potency (UISO) | Potency (WaGa) | Potency (C33A) | Potency (CAOV3) | Potency (CASKI) | Potency (Es-2) | Potency (HeLa) | Potency (Hek293T [4]) | Potency (JEG-3) | Potency (OV90)

O=C(O)C1CCCN(CCC=C(c2ccccc2)c2ccccc2)C1 (stereo not given)
inactive: max response (HaCat [1]) -1.89% | max response (KB-3-1) 5.05% | max response (NIH3T3 [2]) 3.07% | Potency (MCC-13) | Potency (MCC-26) | Potency (MKL-1) | Potency (MKL-2) | Potency (UISO) | Potency (WaGa)

CC(N)C12CC3CC(CC(C3)C1)C2 (stereo not given)
inactive: max response (HaCat [1]) 2.96% and 2.31% | max response (KB-3-1) 16.9% and 3.92% | outcome (NIH3T3 [2]) | Potency (MCC-13) | Potency (MCC-26) | Potency (MKL-1) | Potency (MKL-2) | outcome (NIH3T3 [6]) | Potency (UISO) | Potency (WaGa) | Potency (C33A) | Potency (CAOV3) | Potency (CASKI) | Potency (Es-2) | Potency (HeLa) | Potency (Hek293T [4]) | Potency (JEG-3)

— PubChem BioAssay (NCATS)
